# Shown are actives, neighbours in structure and some others; about 12% of the full set was active somewhere.
# Shiga inhibitor – Shiga toxin inhibition; Vero cells, Shiga toxin protein synthesis inhibition reporter; inhibition, % at 38.7 µM; 290,000 tested, 9.2% active; in the data active = inhibition mostly above about 28%, no sharp cut-off; inactive = mostly below about 43%
# CHX counter – counter-screen hit for Shiga toxin inhibitors, cycloheximide; cell reporter, cycloheximide protein synthesis inhibition counterscreen; max response, %; 300,000 tested, 12% active; in the data active = max response mostly above about 13%, no sharp cut-off; inactive = mostly below about 14%; also: read at 38.3 µM for the half of the compounds with a filed dose
# NS1 function inh – blocks influenza NS1 protein function | AID 2326 | 270,000 tested, 0.4% active | Potency, µM (titrated, usually from 46.1 µM); also: actives are rising curves; nearly all actives have a fitted effect of over 50% in size
#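 OD600 was taken as the measure of yeast growth restored by compound in an NS1-expressing S. cerevisiae strain. Cells had been washed out of glucose medium and diluted 1:100 into galactose -URA medium, pH 6.0.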
# SARS PLpro yeast – blocks SARS-CoV papain-like protease in a yeast assay. S. cerevisiae expressing SARS-CoV PLpro, growth rescue. Potency, µM (top dose mostly 32.9 µM), hits mostly activators. 330,000 tested, 0.19% active; also: nearly all actives have a fitted effect of over 55% in size
# Numbers stand for hits; i = inactive; ? = inconclusive; nt = no result shown; + = active, no number. Unless noted, calls follow the shape of the full dose curve.
SMILES,Shiga inhibitor,CHX counter,NS1 function inh,SARS PLpro yeast
Cc1ccc(C(=O)NC(=S)Nc2cccc(-c3nc4ccccc4s3)c2)cc1,60.1,26.5,i,i
Clc1cccc(Oc2ncc(CN3CCOCC3)s2)c1,i,20,i,i
O=C(CSc1nc2ncccc2[nH]1)c1ccc(F)cc1,i,43.0,i,i
O=C(O)CC1(CC(=O)Nc2ccc(Cl)cc2C(=O)c2ccccc2)CCCC1,i,i,i,i
CCOc1ccc2[nH]c3c(NCCC(C)C)ncnc3c2c1,i,14,i,i
COc1cc(OC)cc(C(C(=O)NC2CCCCC2)N(C(=O)c2ccno2)c2ccccc2)c1 (configuration not stated),i,i,i,i
COc1ccc(NC(=O)c2ccc(-c3ccccc3Cl)o2)cc1,i,43,i,i
Cc1ccc2cc3c(N)c(C(=O)N4CCOCC4)sc3nc2c1,103,30,i,i
CCN(CC)C(=O)COc1ccc(/C(C)=N/Nc2ncc(Cl)cc2Cl)cc1,65.5,28.2,i,i
O=[N+]([O-])c1ccccc1OCCCOc1cccc2cccnc12,nt,28.7,i,i
COc1cccc(C(=O)Nc2nnc(SCC(=O)NC3CC3)s2)c1,i,i,i,i
O=C(Nc1ccccc1)c1cccc(C(F)(F)F)c1,33,11,i,i
Clc1ccc(OCCSc2ncccn2)cc1,117,55,i,i
CSc1nc2ccccc2cc1/C=C(\C#N)c1cccc(C)c1,i,i,i,i
Cc1nnc(N/N=C/c2ccc(-c3ccc(Br)cc3)o2)n1N,i,i,nt,i
Cc1ccc2c(c1)C(SCC(=O)NCCc1ccccc1)CC1(CCCC1)O2 (configuration not stated),i,i,i,i
COc1ccc(C(=O)NC(=S)Nc2ccc(N3CCCC3)cc2)cc1,i,16.4,nt,i
COc1cc(OC)cc(C(=O)N[C@H](C(=O)Nc2cc(F)ccc2C)C(C)C)c1,i,i,i,i
CCCNc1ccc(C(=O)OCC)cc1[N+](=O)[O-],83.0,52.0,nt,i
Clc1ccc(Cl)c(SCCCN2CCNCC2)c1,nt,nt,i,nt
O=C(c1cc2ccccc2oc1=O)N(Cc1cccs1)Cc1cccs1,i,i,i,i
COc1ccc(C(=O)Nc2nnc(SCC(=O)NCc3ccco3)s2)cc1OC,i,i,i,i
CCN(Cc1cnn(C)c1)Cc1nc(C2(c3ccc(C)cc3)CCCC2)no1,i,i,i,i
Cc1cc(C)nc(Nc2ccc(O)cc2)n1,i,24.1,i,i
COc1ccc(-n2nc3cc(C)c(NC(=S)NC(=O)c4ccccc4C)cc3n2)cc1,112,30,i,i
SMILES,Shiga inhibitor,CHX counter,NS1 function inh,SARS PLpro yeast
O=C(NC(=S)N1CCN(Cc2ccc3c(c2)OCO3)CC1)c1cccc(Br)c1,i,i,i,i
CC(C)c1nc(SCC(=O)c2ccc(F)cc2)c2ccccc2n1,i,20,i,i
c1ccc(-c2nc3ccccn3c2NCc2ccc3c(c2)OCO3)cc1,i,i,i,i
CS(=O)(=O)N1CCC(C(=O)Nc2ccc3c(c2)OCO3)CC1,i,i,i,i
O=C(CCS(=O)(=O)c1ccccc1)N1CCN(c2ccc(F)cc2)CC1,70.5,52.2,i,i
O=C(CCCn1c(=S)[nH]c2ccc(Br)cc2c1=O)NCC1CCCO1 (configuration not stated),i,i,1.8µM,?
CC(C)(C)c1ccc(-c2nc(C=O)c3ccccn23)cc1,i,38.9,i,i
CCC(NC(=O)c1cc(COc2cc(C)c(Cl)c(C)c2)on1)c1ccncc1 (configuration not stated),i,i,i,i
CSc1nc2c(c(=O)[nH]1)C(c1cccc(Br)c1)CC(=O)N2 (configuration not stated),i,i,nt,i
CCOc1ccccc1C(=O)NCC(=O)N(C)Cc1ccccc1C,i,i,i,i
C/C(=N/N=C/c1ccccc1O)c1ccccc1O,89,43,i,i
Nc1ncnc(Nc2ccc(F)c(Cl)c2)n1,57,19,i,i
O=C(CC(=O)c1ccccc1)Nc1cccnc1,i,23.6,i,i
CCN(CC)c1ccc(/C=C2\C(=O)c3ccc(C(=O)O)cc3C2=O)cc1,+,130.3,i,i
O=[N+]([O-])c1cccc(CN2C(COCc3ccccc3)CCC=CS2(=O)=O)c1 (configuration not stated),82,38,nt,nt
c1ccc2c(c1)oc1c(NCCN3CCOCC3)ncnc12,i,i,?,i
NC(=O)/N=C(\N)NC(=O)c1ccccc1,nt,nt,i,nt
O=C(CNC(=O)c1ccco1)OCc1ccccc1Cl,nt,nt,nt,i
CC(=O)N1CCN(c2ccc(NC(=O)c3ccc4c(c3)OCCO4)cc2Cl)CC1,i,27.8,i,i
CCOC(=O)c1c(C)[nH]c(C)c1C(=O)CSc1nnc(-c2ccco2)n1Cc1ccccc1,i,i,i,i
CSc1ccc(S(=O)(=O)N2CCC(C(=O)Nc3ccc(C(N)=O)cc3)CC2)cc1,i,i,i,i
CCOC(=O)c1ccc(NC(=O)c2ccco2)cc1,107,42,i,i
Cc1cccc(C(=O)NNC(=O)c2cccc(C)c2)c1,i,i,i,i
COc1cc(/C=N\NC(=O)CC#N)ccc1OC/C=C/c1ccccc1,i,i,i,i
CCN(C(=O)C(C)OC(=O)C1C(C(=O)OC)=C(C)NC(C)=C1C(=O)OC)c1ccccc1 (configuration not stated),i,i,nt,i
SMILES,Shiga inhibitor,CHX counter,NS1 function inh,SARS PLpro yeast
Cc1ccccc1C(=O)NNC(=O)Nc1ccccc1,i,i,nt,i
COCC1CCCN(C(=O)c2ccc3nc(Cc4cccc(Cl)c4)oc3c2)C1 (configuration not stated),89.4,42.3,i,i
Cc1cc(C)nc(Sc2ncnc3sc4c(c23)CCC4)n1,i,i,i,i
CC12CCC(C(=O)Nc3nc4ccc(Br)cc4s3)(OC1=O)C2(C)C (configuration not stated),93.8,32.5,i,i
CCOC(=O)c1c(C)oc2c1c(C=NCC1CCCO1)c(O)c1ccccc12 (configuration not stated),i,i,i,i
N#C/C(=C\c1cccnc1)C(=O)Nc1ccc(C(=O)O)cc1,i,i,i,i
Cc1cnc(NC(=O)Cc2cccs2)s1,i,21,nt,i
CC1CC(C)(C)CC2(C1)NC(=O)N(CC(=O)N1CCN(S(=O)(=O)c3cccs3)CC1)C2=O (configuration not stated),nt,nt,nt,i
COc1ccc(CCNC(=S)N2CCC(Cc3ccccc3)CC2)cc1OC,i,i,i,i
CCCN1CCN(CCCNC(=O)Cn2nc(C)n3c(cc4cc(OC)ccc43)c2=O)CC1,i,i,i,i
O=C(Nc1ccncc1)c1ccccc1Cl,37,i,i,i
Cc1cc(/C=C(\C#N)C(=O)Nc2ccccc2)c(C)n1-c1ccc(C(=O)O)cc1,i,i,i,i
Cn1ncc(Cl)c1C(=O)Nc1nc2ccc(Cl)cc2s1,56,66,i,i
O=C(NCc1cccs1)c1ccc([N+](=O)[O-])cc1Cl,i,11.0,i,i
C/C(=N\NC(=O)c1ccc(Cl)cc1)c1ccc(N2CCOCC2)cc1,i,24.9,i,i

# Screening data: PubChem, National Center for Advancing Translational Sciences (NCATS)
